Source: PubChem BioAssay (NCATS)
The source made the active and inactive calls. Calls come from the whole dose curve; as a rule, active = well fitted inhibition curve with a large enough effect; inconclusive = small, poorly fitted or top-dose-only effect; inactive = flat fitted curve, though single readings scatter.

What follows are molecules tested against ATP-dependent DNA helicase Q1 (Homo sapiens) (UniProt P46063) (assay: qHTS Validation Assay for Inhibitors of RecQ-Like Dna Helicase 1 (RECQ1) (AID 2353)). Conditions: recombinant RECQ1 helicase DNA unwinding assay; series mostly up to 25.6 µM.
From the text: Survival of cells and the faithful propagation of the genome depend on elaborate mechanisms of detecting and repairing DNA damage. Treatment of advanced cancer relies on radiation therapy or chemotherapy, which kill cancer cells by causing extensive DNA damage. It is often found, that cancer cells develop resistance to therapy through enhanced activity of DNA repair functions; this has led to an increased interest in developing drugs that interfere with DNA repair, which could sensitize cancer cells to conventional therapy.
This validation qHTS assay pertains to human RECQ1, which is important in resolving abnormal DNA structures formed during replication or homologous recombination. Shutting down the expression of RECQ1 leads to chromosomal instability and higher radiation sensitivity in cultured cells.
The validation assay was a fluorescence quenching based kinetic qHTS for RECQ1 Helicase DNA unwinding. The activity was measured as ATP-dependent separation of a 20-bp DNA duplex extended by 30-nt single-stranded tails (forked duplex). The forked DNA substrate was tagged with rhodamine fluorophore (carboxytetramethyl rhodamine, TAMRA) and BHQ-2 (Black Hole Quencher 2) dark quencher. Strand separation results in an increase in the fluorescence of TAMRA (excitation 525 nm, emission 598 nm). This substrate construct operates in a red-shifted region where very few compound library members have been noted to fluoresce (PubChem AIDs 593 and 594). An additional feature of the assay is the inclusion of 2.5 ug/ml poly (dIdC), to reduce interference by compounds such as DNA intercalators, a major source of false inhibitors.
Opher Gileadi, Structural Genomics Consortium, University of Oxford
Screening Center PI: Austin, C.P.
Screening Center: NIH Chemical Genomics Center [NCGC]
Three uL of reaction buffer (25 mM Tris-HCl (pH 8.0), 5 mM NaCl, 2 mM MgCl2, 1mM DTT, 0.01% Tween- 20, and 2.5 ug/ml poly(dI-dC), including enzyme (50 nM RECQ1T1), were dispensed into a 1536-well Greiner black assay plate via solenoid-valve based nanoliter dispensers. Compounds (23 nl each in columns 5-48) and control (23 nl each in column 2 as dose-response) were transferred via a Kalypsys pintool equipped with a 1536-pin array. The plates were incubated for 15 min at room temperature, and then 1 ul of substrates (200 nM DNA and 2 mM ATP, final concentrations) was added to start the reaction. The plate was transferred into a ViewLux high-throughput CCD imager where the reaction progress was measured in a discontinuous kinetic mode (two reads spaced 2 hours apart, with intermediate room temperature incubation of the covered assay plate) by using standard red-fluorescence optics (excitation filter 525 nm, emission filter 598 nm). Enzyme-free and vehicle (DMSO) controls were included for signal normalization.

Chain of ATP-dependent DNA helicase Q1 (Homo sapiens) (P46063 whole entry, looked up): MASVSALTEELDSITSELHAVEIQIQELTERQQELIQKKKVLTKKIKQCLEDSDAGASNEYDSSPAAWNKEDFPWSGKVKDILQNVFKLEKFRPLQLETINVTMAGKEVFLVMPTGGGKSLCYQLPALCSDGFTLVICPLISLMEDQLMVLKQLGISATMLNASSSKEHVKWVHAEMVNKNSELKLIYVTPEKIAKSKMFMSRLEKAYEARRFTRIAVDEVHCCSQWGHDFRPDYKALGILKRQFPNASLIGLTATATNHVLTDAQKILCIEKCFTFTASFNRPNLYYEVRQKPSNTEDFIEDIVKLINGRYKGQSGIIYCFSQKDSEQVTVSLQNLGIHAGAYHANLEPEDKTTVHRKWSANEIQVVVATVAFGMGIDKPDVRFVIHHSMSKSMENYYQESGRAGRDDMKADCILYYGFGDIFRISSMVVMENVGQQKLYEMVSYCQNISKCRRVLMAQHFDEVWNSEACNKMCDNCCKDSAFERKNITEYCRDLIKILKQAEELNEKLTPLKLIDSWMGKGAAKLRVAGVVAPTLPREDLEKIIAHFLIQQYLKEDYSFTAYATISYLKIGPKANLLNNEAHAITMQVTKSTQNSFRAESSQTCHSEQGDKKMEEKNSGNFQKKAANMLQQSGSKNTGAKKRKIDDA

SMILES | outcome
CC(C)OC(=O)C(C)(C)Oc1ccc(C(=O)c2ccc(Cl)cc2)cc1 | inactive
CCCCC1C(=O)N(c2ccccc2)N(c2ccccc2)C1=O | inactive
O=C(O)CCc1nc(-c2ccccc2)c(-c2ccccc2)o1 | inactive
NC(N)=Nc1nc(CSCC/C(N)=N/S(N)(=O)=O)cs1 | inactive
COc1cccc(-c2cc(=O)c3ccccc3o2)c1N | inactive
CN(C)CCC(c1ccccc1)c1ccccn1 (stereo not drawn) | inactive
CC1(C)CCC2=C(O1)c1ccccc1C(=O)C2=O | inactive
CCCNC(=O)NS(=O)(=O)c1ccc(Cl)cc1 | inactive
CC(C)(C)c1ccc(C(O)CCCN2CCC(C(O)(c3ccccc3)c3ccccc3)CC2)cc1 (stereo not drawn) | inactive
O=C1NCC2(CCN(CCc3ccccc3)CC2)O1 | inactive
CCN(CC)CCOC(=O)c1ccc(N)cc1 | inactive
Cc1cccc(C)c1OCC(C)N (stereo not drawn) | inactive
CC(=O)c1ccc(S(=O)(=O)NC(=O)NC2CCCCC2)cc1 | inactive
CCN(CC)C(=O)c1ccc(O)c(OC)c1 | inactive
Clc1ccc(Cn2c(CN3CCCC3)nc3ccccc32)cc1 | inactive
CC(=O)CCCCn1c(=O)c2c(ncn2C)n(C)c1=O | inactive
COc1ccccc1N1CCN(CCCNc2cc(=O)n(C)c(=O)n2C)CC1 | inactive
O=c1c(-c2ccc(O)cc2)coc2cc(O)ccc12 | inactive
NCCS | inactive
CC1=C(/C=C/C(C)=C/C=C/C(C)=C/C(=O)Nc2ccc(O)cc2)C(C)(C)CCC1 | inactive
CC/C(=C(\c1ccccc1)c1ccc(OCCN(C)C)cc1)c1ccccc1 | inactive
O=c1cc(-c2ccc(O)cc2)oc2cc(O)cc(O)c12 | inactive
CCN1CCC[C@H]1CNC(=O)c1cc(S(N)(=O)=O)ccc1OC | inactive
C[N+](C)(C)CCCCCC[N+](C)(C)C | inactive
COC(=O)[C@@H]1[C@H]2C[C@H]3c4[nH]c5ccccc5c4CCN3C[C@@H]2CC[C@@H]1O | inactive
O=C1NC(=O)C(c2ccccc2)(c2ccccc2)N1 | inactive
CC(C)NCC(O)COc1cccc2[nH]ccc12 (stereo not drawn) | inactive
CCN(CC)CCNC(=O)c1ccc(N)cc1 | inactive
